# Measured values as given in PubChem BioAssay (NCATS).
# Several values for one entry are separate records, joined by “and”; a condition that tells them apart may be missing. Equal values may be shown once. Records with an inconclusive call do not appear. A call without a number means that no potency is given here. Unmarked numbers belong to inactive results. Activity calls are given as the source filed them. The call rests on the fitted dose curve; in most records, active means well fitted curve in the direction sought with a large enough effect; inconclusive means small, poorly fitted or top-dose-only effect, or another doubt; inactive means no such curve, though single readings can be large; an effect the other way counts as inactive or inconclusive.
# Tests used:
# [1] = target: Cytochrome P450 3A7 (Homo sapiens) (UniProt P24462); experiment: Cytochrome P450 family 3 subfamily A member 7 (CYP3A7) small molecule antagonists: luciferase biochemical qHTS assay (AID 1963596); settings: P450-Glo CYP3A7 enzyme luminescence, 1 h; series mostly up to 57.4 µM; further: nearly all actives have a fitted effect of over 40% in size; further: potency means the concentration at half of the fitted maximal effect
# Sequence of Cytochrome P450 3A7 (Homo sapiens) (P24462 whole entry, looked up): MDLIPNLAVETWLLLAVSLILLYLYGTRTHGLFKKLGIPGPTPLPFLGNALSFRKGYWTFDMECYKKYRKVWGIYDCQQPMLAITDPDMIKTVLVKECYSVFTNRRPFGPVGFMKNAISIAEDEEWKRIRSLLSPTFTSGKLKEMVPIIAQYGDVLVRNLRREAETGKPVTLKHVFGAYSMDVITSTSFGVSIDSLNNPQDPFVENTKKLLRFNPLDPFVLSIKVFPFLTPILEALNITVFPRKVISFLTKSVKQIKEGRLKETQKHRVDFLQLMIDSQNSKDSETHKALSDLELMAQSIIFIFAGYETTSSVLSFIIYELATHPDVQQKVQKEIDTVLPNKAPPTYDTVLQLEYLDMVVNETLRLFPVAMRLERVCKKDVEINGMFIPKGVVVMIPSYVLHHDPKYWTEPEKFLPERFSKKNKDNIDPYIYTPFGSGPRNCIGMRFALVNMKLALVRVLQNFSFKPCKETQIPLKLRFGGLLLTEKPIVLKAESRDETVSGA
# Summary of the method: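 In this luminescent screen, enzyme and proluciferin substrate meet test compound for 10 min before NADPH regeneration solution drives a 1 h room-temperature reaction; detection reagent halts turnover and luminescence is read 20 min later.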
# [2] = Viability qHTS for spleen associated tyrosine kinase inhibitor (SYKi) naive MV4-11 cells (AID 1963823); settings: MV4-11 AML viability, CellTiter-Glo luminescence, 72 h; series mostly up to 45 µM; further: nearly all actives have a fitted effect of over 40% in size; further: potency means the concentration at half of the fitted maximal effect
# Summary of the method: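 Read-out: CellTiter-Glo luminescence. Exposure: 72 hr, 37 C, 5% CO2, 95% humidity. Cells: MV4-11 without SYK inhibitor history, 500/well, qHTS format.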
# [3] = Viability qHTS for spleen associated tyrosine kinase inhibitor (SYKi) drug resistant MV4-11 cells (AID 1963824); settings: SYKi-resistant MV4-11 viability, CellTiter-Glo, 72 h; series mostly up to 45 µM; further: nearly all actives have a fitted effect of over 35% in size; further: potency means the concentration at half of the fitted maximal effect
# Summary of the method: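 SYK-inhibitor-resistant MV4-11 AML cells were seeded at 500 per well onto compound and cultured 72 hours (37 °C, 5% CO2). CellTiter-Glo was then added, and after 10 min at room temperature, luminescence gave viability.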
# [4] = Cellular viability qHTS for adrenocortical cancer (ACC) cell line NCI-H295R (AID 1963990); settings: CellTiter-Glo ATP luminescence, 48 h; series mostly up to 46.1 µM; further: nearly all actives have a fitted effect of over 60% in size; further: potency means the concentration at half of the fitted maximal effect
# Summary of the method: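 IC50 and maximal efficacy derive from four-parameter logistic modelling of titration curves, with reads scaled between DMSO-only wells (0%) and doxorubicin hydrochloride (100% inhibition). Compounds spanned up to 46 uM over 48 h.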
# [5] = Quantitative highthroughput screen to assess conditional lethalithy of NOMO1 cells grown in RPMI1640 with untreated serum (RPMI+s) (AID 1963876); settings: NOMO1 AML cells in RPMI+serum, CellTiter-Glo viability, 48 h; series mostly up to 45.8 µM; further: nearly all actives have a fitted effect of over 35% in size; further: potency means the concentration at half of the fitted maximal effect
# Summary of the method: (§1)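 Each medium arm—HPLM with 10% dialyzed FBS, or RPMI1640 with 5 mM glucose and 10% untreated or dialyzed FBS—was screened against an 11-point, 3-fold compound titration for 48 h at 37 °C, with CellTiter-Glo luminescence as endpoint.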
# [6] = Quantitative highthroughput screen to assess conditional lethalithy of NOMO1 cells grown in RPMI1640 with dialyzed fetal bovine serum (RPMI+ds) (AID 1963877); settings: NOMO1 in RPMI+dialyzed FBS viability, ATP luminescence, 48 h; series mostly up to 45.8 µM; further: nearly all actives have a fitted effect of over 30% in size; further: potency means the concentration at half of the fitted maximal effect
# Summary of the method: as §1
# [7] = Quantitative highthroughput screen to assess conditional lethalithy of NOMO1 cells grown in Human Plasma-Like Medium with dialyzed fetal bovine serum (HPLM+ds) (AID 1963878); settings: NOMO1 AML cells in HPLM+ds, CellTiter-Glo viability, 48 h; series mostly up to 45.8 µM; further: nearly all actives have a fitted effect of over 35% in size
# Summary of the method: as §1
# [8] = Quantitative highthroughput screen to assess conditional lethalithy of P12 Ichikawa cells grown in Human Plasma-Like Medium with dialyzed fetal bovine serum (HPLM+ds) (AID 1963879); settings: ATP luminescence, 48 h; Potency: viability; series mostly up to 45.8 µM; further: nearly all actives have a fitted effect of over 35% in size; further: potency means the concentration at half of the fitted maximal effect
# Summary of the method: as §1
# [9] = Quantitative highthroughput screen to assess conditional lethalithy of P12 Ichikawa cells grown in RPMI1640 with dialyzed fetal bovine serum (RPMI+ds) (AID 1963880); settings: ATP luminescence, 48 h; Potency: P12-Ichikawa viability; series mostly up to 45.8 µM; further: nearly all actives have a fitted effect of over 35% in size; further: potency means the concentration at half of the fitted maximal effect
# Summary of the method: as §1
# [10] = Quantitative highthroughput screen to assess conditional lethalithy of P12 Ichikawa cells grown in RPMI1640 with untreated serum (RPMI+s) (AID 1963881); settings: ATP luminescence, 48 h; Potency: viability; series mostly up to 45.8 µM; further: nearly all actives have a fitted effect of over 35% in size; further: potency means the concentration at half of the fitted maximal effect
# Summary of the method: as §1
# [11] = Quantitative highthroughput screen to assess conditional lethalithy of SEM cells grown in Human Plasma-Like Medium with dialyzed fetal bovine serum (HPLM+ds) (AID 1963882); settings: SEM B-ALL cells in HPLM+ds, CellTiter-Glo viability, 48 h; series mostly up to 45.8 µM; further: nearly all actives have a fitted effect of over 35% in size; further: potency means the concentration at half of the fitted maximal effect
# Summary of the method: as §1
# [12] = Quantitative highthroughput screen to assess conditional lethalithy of SEM cells grown in RPMI1640 with unreated serum (RPMI+s) (AID 1963883); settings: SEM B-ALL cells, CellTiter-Glo viability, 48 h; series mostly up to 45.8 µM; further: nearly all actives have a fitted effect of over 35% in size; further: potency means the concentration at half of the fitted maximal effect
# Summary of the method: as §1
# [13] = Quantitative highthroughput screen to assess conditional lethalithy of SEM cells grown in RPMI1640 with dialyzed fetal bovine serum (RPMI+ds) (AID 1963884); settings: SEM B-ALL cells, RPMI+dialyzed FBS, CellTiter-Glo viability, 48 h; series mostly up to 45.8 µM; further: nearly all actives have a fitted effect of over 35% in size; further: potency means the concentration at half of the fitted maximal effect
# Summary of the method: as §1
# [14] = Cellular viability qHTS for adrenocortical cancer (ACC) cell line SW-13 (AID 1963989); settings: SW-13 ACC cells viability, CellTiter-Glo, 48 h; activity (max response): hits give low values;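 further: cells grown in serum-free medium with ITS supplement; nearly all actives have a fitted effect of over 65% in size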
# Summary of the method: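 Luminescent ATP read-out (CellTiter-Glo, 20 min at room temperature) measured metabolically competent SW-13 cells after 48 h compound treatment. Final concentrations spanned up to 46 uM; bortezomib served as positive control.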
smiles,measurement,setting,value
COC(=O)c1ccc(NC(C)=O)cc1OC,Potency,[1],inactive
same,Potency,[2],inactive
same,Potency,[3],inactive
same,Potency,[4],inactive
C=CCOc1ccccc1OCC(O)CNC(C)C (configuration not stated),Potency,[1],inactive
same,Potency,[2],inactive
same,Potency,[3],inactive
same,Potency,[4],inactive
CC[C@H](C)C(=O)O[C@H]1C[C@H](O)C=C2C=C[C@H](C)[C@H](CC[C@@H](O)C[C@@H](O)CC(=O)O)[C@H]21,Potency,[1],inactive
same,Potency,[2],inactive
same,Potency,[5],inactive
same,Potency,[6],inactive
same,Potency,[7],inactive
same,Potency,[8],inactive
same,Potency,[9],inactive
same,Potency,[10],inactive
same,Potency,[11],inactive
same,Potency,[12],inactive
same,Potency,[13],inactive
same,activity (max response),[14],-19.4%
Nc1cccc2c1CN(C1CCC(=O)NC1=O)C2=O (configuration not stated),Potency,[1],inactive
same,Potency,[2],4.22 µM (active)
same,Potency,[5],inactive
same,Potency,[6],inactive
same,Potency,[7],inactive
same,Potency,[8],inactive
same,Potency,[10],inactive
same,Potency,[11],inactive
same,Potency,[13],inactive
same,activity (max response),[14],-7.43%
same,Potency,[4],inactive
CC(=O)Nc1ccc(S(=O)(=O)Nc2cc(C)on2)cc1,Potency,[1],inactive
same,Potency,[2],inactive
same,Potency,[3],inactive
same,Potency,[4],inactive
Cc1onc(-c2ccccc2)c1C(=O)Cl,Potency,[1],inactive
same,Potency,[2],inactive
same,activity (max response),[14],12.7%
NC(=O)NS(=O)(=O)c1ccc(Cl)cc1,Potency,[1],inactive
same,Potency,[2],inactive
same,Potency,[3],inactive
same,Potency,[4],inactive
CCn1c(=O)c(-c2ccn[nH]2)cc2c(C)nc(N)nc21,Potency,[1],inactive
same,Potency,[2],1.46 µM (active)
same,Potency,[3],2.91 µM (active)
same,Potency,[4],7.08 µM (active)
COc1nc(N)nc2c1ncn2[C@@H]1O[C@H](CO)[C@@H](O)[C@@H]1O,Potency,[1],inactive
same,Potency,[2],inactive
same,Potency,[5],inactive
same,Potency,[7],inactive
same,Potency,[8],inactive
same,Potency,[9],inactive
same,Potency,[10],inactive
same,Potency,[11],inactive
same,Potency,[12],inactive
same,Potency,[13],inactive
same,activity (max response),[14],-9.37%
same,Potency,[4],inactive
C=CCc1ccccc1OCC(O)CNC(C)C (configuration not stated),Potency,[1],inactive
same,Potency,[2],inactive
same,activity (max response),[14],1.07%
CCCCCCCCCCCC(=O)[O][Sn]([CH2]CCC)([CH2]CCC)[O]C(=O)CCCCCCCCCCC,Potency,[1],19.5 µM (active)
same,Potency,[2],inactive
same,activity (max response),[14],2.55%
CC(C)Nc1cc(C(F)(F)F)cc2nc(NC(=O)c3cccnc3)nn12,Potency,[1],inactive
same,Potency,[2],0.184 µM (active)
same,Potency,[5],1.05 µM (active)
same,Potency,[6],0.743 µM (active)
same,Potency,[8],0.935 µM (active)
same,Potency,[10],2.35 µM (active)
same,Potency,[11],1.32 µM (active)
same,Potency,[12],1.18 µM (active)
same,Potency,[13],1.18 µM (active)
same,activity (max response),[14],-12.5%
CCN(CC)CC(=O)Nc1c(C)cccc1C(=O)OC,Potency,[1],inactive
same,Potency,[2],inactive
same,Potency,[3],inactive
same,Potency,[4],inactive
CC1(C)OC[C@@H]2O[C@@]3(C(=O)O)OC(C)(C)O[C@H]3[C@@H]2O1,Potency,[1],inactive
same,Potency,[2],inactive
same,Potency,[3],inactive
same,Potency,[4],inactive
O=c1[nH]cnc2c1ncn2[C@H]1CC[C@@H](CO)O1,Potency,[1],inactive
same,Potency,[2],inactive
same,Potency,[9],16.6 µM (active)
same,Potency,[11],18.7 µM (active)
same,Potency,[13],inactive
same,activity (max response),[14],1.58%
same,Potency,[4],inactive
NS(=O)(=O)c1cc2c(cc1Cl)NCNS2(=O)=O,Potency,[1],inactive
same,Potency,[2],inactive
same,Potency,[5],inactive
same,Potency,[6],inactive
same,Potency,[7],inactive
same,Potency,[8],inactive
same,Potency,[9],inactive
same,Potency,[10],inactive
same,Potency,[11],inactive
same,Potency,[12],inactive
same,Potency,[13],inactive
same,activity (max response),[14],11.9% and 0.967%
same,Potency,[4],inactive
CC1(C)Oc2ccc(C#N)cc2[C@@H](N2CCCC2=O)[C@@H]1O,Potency,[1],inactive
same,Potency,[2],inactive
same,Potency,[3],inactive
same,Potency,[4],inactive
NS(=O)(=O)c1ccc(NC(=O)CCC(=O)O)cc1,Potency,[1],inactive
same,Potency,[2],inactive
same,Potency,[3],inactive
same,Potency,[4],inactive
CCOc1cc(NC(C)=O)ccc1C(=O)OC,Potency,[1],inactive
same,Potency,[2],inactive
same,Potency,[3],inactive
same,Potency,[4],inactive
CCCc1ncc(C[n+]2ccccc2C)c(N)n1,Potency,[1],inactive
same,Potency,[2],inactive
same,activity (max response),[14],-17.3%
CCn1c(=O)c(-c2ccc(-c3cncs3)cc2Cl)cc2cnc(Nc3ccc(N4CCN(C)CC4)cc3)nc21,Potency,[1],3.01 µM (active)
same,Potency,[2],0.291 µM (active)
same,Potency,[3],0.461 µM (active)
same,Potency,[4],inactive
CCOC(=O)Cn1cccc1-c1nc(-c2ccc(OC)cc2)c(-c2ccc(OC)cc2)s1,Potency,[1],inactive
same,Potency,[2],9.44 µM (active)
same,activity (max response),[14],9.49%
CCc1cccc2c(CCO)c[nH]c12,Potency,[1],inactive
same,Potency,[2],inactive
same,Potency,[3],inactive
same,Potency,[4],inactive
CC(=O)Nc1nnc(S(N)(=O)=O)s1,Potency,[1],inactive
same,Potency,[2],inactive
same,Potency,[3],inactive
same,Potency,[4],inactive
COc1ccccc1OCC(O)CN1CCN(CC(=O)Nc2c(C)cccc2C)CC1 (configuration not stated),Potency,[1],inactive
same,Potency,[2],inactive
same,Potency,[5],inactive
same,Potency,[6],inactive
same,Potency,[7],inactive
same,Potency,[8],inactive
same,Potency,[9],inactive
same,Potency,[10],inactive
same,Potency,[12],inactive
same,Potency,[13],inactive
same,activity (max response),[14],1.47% and 6.99%
same,Potency,[4],inactive
CN(C)CCOC(=O)C(c1ccccc1)C1(O)CCCC1 (configuration not stated),Potency,[1],inactive
same,Potency,[2],inactive
same,activity (max response),[14],6.08%
